Experimental data published in PubChem BioAssay (Tox21).
Several values for one entry are separate records, joined by “and”; a condition that tells them apart may be missing. Equal entries are not always repeated. Records with an inconclusive call do not appear. Where a call stands in place of a potency, no number is given. Some compounds were tested as several samples or in several runs, with calls that do not always agree. Activity calls are given as the source filed them. Unless noted, calls come from the whole dose curve; as a rule, active = well fitted curve in the direction sought with a large enough effect in the repeat runs; inconclusive = weak or mixed curves; inactive = no such curve, though single readings can be large; an effect the other way counts as inactive or inconclusive.

How the values were obtained:
[1] = qHTS assay for small molecule agonists of the p53 signaling pathway (AID 651631; calls by dose curve; note: nearly all actives have a fitted effect of over 15% in size; note: potency is the fitted concentration of half-maximal effect)
Summary of the method: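 HCT-116 p53RE-bla reporter line, 16 h compound treatment at 37 °C, then fluorescence after 2 h with B/G FRET substrate.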

[2] = qHTS assay for small molecules that induce genotoxicity in human embryonic kidney cells expressing luciferase-tagged ATAD5 (AID 651632); note: nearly all actives have a fitted effect of over 15% in size; note: potency is the fitted concentration of half-maximal effect
Summary of the method: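 Reporter cells (HEK293T) express luciferase-tagged ATAD5, a protein that accumulates after DNA damage. Treat 16 hr at 37C/5% CO2, add Amplite, wait 30 min at RT, and read luminescence.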

[3] = qHTS assay for small molecule agonists of the p53 signaling pathway - cell viability (AID 651633; calls by dose curve; note: nearly all actives have a fitted effect of over 30% in size; note: potency is the fitted concentration of half-maximal effect)
Summary of the method: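 Viability counter-read: CellTiter-Glo luminescence (30 min, room temperature) in the same p53RE-bla plates. These plates had been exposed to compounds for 16 h at 37 C.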

[4] = qHTS assay for small molecule disruptors of the mitochondrial membrane potential - cell viability (AID 720634; calls by dose curve; note: nearly all actives have a fitted effect of over 20% in size; note: potency is the fitted concentration of half-maximal effect)
Summary of the method: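 Measuring cytotoxicity alongside mitochondrial potential, the screen quantified ATP by luminescence in HepG2 cells after 1 hr compound incubation and a 30 min room-temperature CellTiter-Glo step.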

[5] = qHTS assay for small molecule disruptors of the mitochondrial membrane potential (AID 720635); note: potency is the fitted concentration of half-maximal effect
Summary of the method: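 Mitochondrial membrane potential tracked with Mito-MPS dye, red aggregates (ex 540/em 590 nm) against green monomers (ex 490/em 535 nm). Compound treatment 1 hr at 37C, dye 30 min in HepG2.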

[6] = qHTS assay to test for compound auto fluorescence at 590 nm (red) in HepG2 cells (AID 720674)
Summary of the method: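 We screened compounds on adherent HepG2 cells, incubating them for an hour at 37 C in 5% CO2 before reading emission at 590 nm under 540 nm excitation; values reflect equivalence to Rose Bengal sodium fluorescence.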

[7] = qHTS assay to test for compound auto fluorescence at 535 nm (green) in HepG2 cells (AID 720675)
[8] = qHTS assay to test for compound auto fluorescence at 460 nm (blue) in HEK293 cells (AID 720678); note: potency is the fitted concentration of half-maximal effect
Summary of the method: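 Auto fluorescence in the blue band was quantified as triamterene equivalency. HEK293 cells were seeded at 2,000/well, dosed after a 4-5 hr attachment, and kept overnight at 37C before the 405/460 nm reading.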

[9] = qHTS assay to test for compound auto fluorescence at 590 nm (red) in HEK293 cells (AID 720679)
Summary of the method: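 Autofluorescence equivalency to Rose Bengal sodium, 540/590nm, in HEK293 cells exposed overnight to 23 nL compound per well.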

[10] = qHTS assay for small molecules that induce genotoxicity in human embryonic kidney cells expressing luciferase-tagged ATAD5 - cell viability (AID 651634; calls by dose curve; note: nearly all actives have a fitted effect of over 25% in size; note: potency is the fitted concentration of half-maximal effect)
Summary of the method: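 Seeding of 2,000 HEK293T ATAD5-luciferase cells per well preceded pin-tool compound transfer. Plates sat 15.5 hr at 37C under 5% CO2, then fluorescence was read after 30 min with CellTiter-Fluor.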
Tags give direction and shape of the fitted curve or compound fluorescence and quenching.

| SMILES | Potency [1] | Potency [2] | Potency [3] | Potency [4] | Potency [5] | Potency [6] | Potency [7] | Potency [8] | Potency [9] | Potency [10] |
| --- | --- | --- | --- | --- | --- | --- | --- | --- | --- | --- |
| O=C(O)c1cc(O)c2c(c1)C(=O)c1cccc(O)c1C2=O | 19.9 µM (active) | inactive | inactive | inactive | 2.51 µM (active) | inactive | inactive | inactive | inactive | – |
| CCN(CC)CCCC(C)Nc1c2ccc(Cl)cc2nc2ccc(OC)cc12 (centres undefined) | 5.96 µM (active) | 29.8 µM (active) | – | – | – | inactive | inactive | 11.2 µM [fluorescent] (active) | inactive | inactive |
| N=C1N=C(N)c2ccccc21 | 24.3 µM (active) | 21.7 µM (active) | 21.7 µM (active) | inactive | – | inactive | inactive | inactive | inactive | – |
| Cc1nc(-c2ccc3c(c2)CCN(CCC2CCC(NC(=O)/C=C/c4ccc(F)cc4)CC2)CC3)no1 (centres undefined) | 27.4 µM (active) | 19.4 µM (active) | inactive | inactive | inactive | inactive | inactive | inactive | inactive | – |
| O=C(OC[C@H]1O[C@@H](OC(=O)c2cc(O)c(O)c(OC(=O)c3cc(O)c(O)c(O)c3)c2)[C@H](OC(=O)c2cc(O)c(O)c(OC(=O)c3cc(O)c(O)c(O)c3)c2)[C@@H](OC(=O)c2cc(O)c(O)c(OC(=O)c3cc(O)c(O)c(O)c3)c2)[C@@H]1OC(=O)c1cc(O)c(O)c(OC(=O)c2cc(O)c(O)c(O)c2)c1)c1cc(O)c(O)c(OC(=O)c2cc(O)c(O)c(O)c2)c1 | 2.66 µM (active) and 10.4 µM (active) | inactive | 5.96 µM (active) and inactive | 10.6 µM (active) and inactive | 2.37 µM (active) | inactive | inactive | inactive | inactive | – |
| Cc1cc2c(cc1C(F)(F)F)N(C(=O)Nc1ccc(Oc3cccnc3C)nc1)CC2 | inactive | inactive | inactive | – | 12.4 µM (active) | inactive | inactive | inactive | inactive | – |
| COc1cc(/C=C/C(=O)O[C@H]2CC[C@]34C[C@]35CC[C@]3(C)[C@@H]([C@H](C)CCC=C(C)C)CC[C@@]3(C)[C@@H]5CC[C@H]4C2(C)C)ccc1O | 7.5 µM (active) | 7.5 µM (active) | – | inactive | – | inactive | inactive | inactive | inactive | inactive |
| CC(=O)N1CCN(c2ccc(OC[C@H]3CO[C@](Cn4ccnc4)(c4ccc(Cl)cc4Cl)O3)cc2)CC1 | inactive | inactive | inactive and 61.1 µM (active) | inactive | 4.86 µM (active) | inactive | inactive | inactive | inactive | – |
| C=CC(=O)OCC(CO)(COCC(COC(=O)C=C)(COC(=O)C=C)COC(=O)C=C)COC(=O)C=C | 67.8 µM (active) | 2.4 µM (active) | 2.7 µM (active) | – | – | inactive | inactive | inactive | inactive | 7.6 µM (active) |
| O=c1cc(-c2ccc(O)cc2)oc2cc(O)cc(O)c12 | 15.6 µM (active) and 43.3 µM (active) | 5.52 µM (active) and 4.86 µM (active) | inactive and 54.5 µM (active) | 4.92 µM (active) | 1.75 µM (active) and 1.37 µM (active) | inactive | inactive | inactive | inactive | – |
| O=[N+]([O-])c1ccccc1Nc1ccccc1 | inactive | inactive | inactive | inactive | – | inactive | inactive | inactive | inactive | – |
| Oc1c(Cl)cc(Cl)c2cccnc12 | 2.37 µM (active) | 13.3 µM (active) | – | inactive | 10.6 µM (active) | inactive | inactive | inactive | inactive | – |
| CC(C)(C)c1ccc(C(=O)O)cc1 | inactive | inactive | inactive | – | – | inactive | inactive | inactive | inactive | inactive |
| O=C(NOCC1CC1)c1ccc(F)c(F)c1Nc1ccc(I)cc1Cl | 11.9 µM (active) | inactive | 23.7 µM (active) | – | 8.41 µM (active) | inactive | inactive | inactive | inactive | inactive |
| CCCC1O[C@@H]2C[C@H]3[C@@H]4CCC5=CC(=O)C=C[C@]5(C)[C@H]4[C@@H](O)C[C@]3(C)[C@]2(C(=O)CO)O1 (some centres undefined) | inactive | inactive | – | inactive | inactive | inactive | inactive | inactive | inactive | inactive |
| CNC(=O)c1ccccc1 | inactive | inactive | – | inactive | inactive | inactive | inactive | inactive | inactive | inactive |
| CSc1cnc(C)cn1 | inactive | inactive | inactive | inactive | inactive | inactive | inactive | inactive | inactive | – |
| O=C(Nc1cccc(C(F)(F)F)c1)c1cc(Br)cc(Br)c1O | 5.31 µM (active) and 1.72 µM (active) | inactive | 473 nM (active) and 686 nM (active) | – | 335 nM (active) and 109 nM (active) | inactive | inactive | inactive | inactive | 13.3 µM (active) |
| CCN(C(=O)c1cc(C)cc(OC[C@H](C)Nc2ccncc2)c1)C(C)C | inactive | inactive | – | inactive | – | inactive | inactive | inactive | inactive | inactive |
| O=C1Cc2cc(CCN3CCN(c4nsc5ccccc45)CC3)c(Cl)cc2N1 | inactive | inactive | inactive and 23.7 µM (active) | inactive | inactive | inactive | inactive | inactive | inactive | – |
| CCCCCCOC(=O)c1ccc(O)cc1 | – | 21.7 µM (active) and 19.3 µM (active) | inactive | 27.3 µM (active) and 17.2 µM (active) | 6.12 µM (active) and 8.63 µM (active) | inactive | inactive | inactive | inactive | inactive |
